Common to all, as to assay: DAPPL (digital affinity profiling via proximity ligation, sequencing); 10 mM Tris-HCl pH 7.5, 50 mM NaCl, 1 mM DTT, 4% glycerol, room temperature, 30 min; GST-TFs on glutathione beads, 16-mer random dsDNA library, 0.1% formaldehyde crosslink after washing; high values mean tight binding
What all share (conditions): protein: recombinant; tags: N-terminal GST; dsDNA, one strand shown

For one test, the target named is T1, ELK4 (Homo sapiens, UniProt P28324-2 1-405).
T1 sequence: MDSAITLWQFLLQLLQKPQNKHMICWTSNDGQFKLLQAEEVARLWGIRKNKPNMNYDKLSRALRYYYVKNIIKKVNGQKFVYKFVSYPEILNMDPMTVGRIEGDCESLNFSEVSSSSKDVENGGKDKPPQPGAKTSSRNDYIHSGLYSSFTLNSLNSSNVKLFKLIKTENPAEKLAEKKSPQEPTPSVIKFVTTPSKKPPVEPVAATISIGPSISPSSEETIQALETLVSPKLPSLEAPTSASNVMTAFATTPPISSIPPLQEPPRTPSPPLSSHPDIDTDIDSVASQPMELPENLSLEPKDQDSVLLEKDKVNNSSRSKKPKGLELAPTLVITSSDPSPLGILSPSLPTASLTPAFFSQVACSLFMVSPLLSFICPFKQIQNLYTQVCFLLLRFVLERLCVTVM
An outline of the steps:
(§1)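 Each value of binding signal is a hexamer's read frequency for a factor divided by the same hexamer's frequency in the tag-only sample. Barcoded, bead-captured GST fusions of human transcription factors made in yeast were pooled with that sample and incubated with 200 nmole of a random double-stranded 16-mer DNA library in Tris/NaCl/DTT/glycerol buffer at room temperature for 30 min. Washing, 0.1% formaldehyde crosslinking, proximity ligation, PCR and Illumina NextSeq500 sequencing followed.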

For a further test, the target named is T2, ETV2 (Homo sapiens, UniProt O00321 1-342).
T2 sequence: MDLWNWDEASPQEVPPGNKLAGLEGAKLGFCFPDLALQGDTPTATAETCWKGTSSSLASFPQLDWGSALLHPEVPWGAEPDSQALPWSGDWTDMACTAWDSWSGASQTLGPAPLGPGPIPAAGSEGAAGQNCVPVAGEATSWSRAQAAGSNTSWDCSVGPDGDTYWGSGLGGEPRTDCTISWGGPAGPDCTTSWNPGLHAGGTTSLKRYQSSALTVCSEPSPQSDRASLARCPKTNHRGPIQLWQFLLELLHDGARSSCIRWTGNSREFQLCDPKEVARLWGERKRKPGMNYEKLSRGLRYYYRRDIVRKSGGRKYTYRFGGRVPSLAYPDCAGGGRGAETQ
An outline of the steps: as §1

For a further test, the target named is CRX (Homo sapiens, UniProt O43186 1-299). An outline of the steps: as §1
CRX, sequence (O43186 whole entry): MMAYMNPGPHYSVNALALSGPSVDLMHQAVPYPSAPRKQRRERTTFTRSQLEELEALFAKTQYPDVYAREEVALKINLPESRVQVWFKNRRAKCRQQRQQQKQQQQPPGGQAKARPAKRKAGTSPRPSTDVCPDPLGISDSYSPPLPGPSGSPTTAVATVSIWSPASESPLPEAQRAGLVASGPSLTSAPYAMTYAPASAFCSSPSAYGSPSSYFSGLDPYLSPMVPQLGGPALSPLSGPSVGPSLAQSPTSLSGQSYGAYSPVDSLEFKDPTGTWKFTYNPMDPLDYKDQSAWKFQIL
The next test concerns the target ETV1 (Homo sapiens, UniProt P50549 1-477). An outline of the steps:
as §1

In the next test the target is T3, ERF (Homo sapiens, UniProt P50548 1-548).
T3 sequence: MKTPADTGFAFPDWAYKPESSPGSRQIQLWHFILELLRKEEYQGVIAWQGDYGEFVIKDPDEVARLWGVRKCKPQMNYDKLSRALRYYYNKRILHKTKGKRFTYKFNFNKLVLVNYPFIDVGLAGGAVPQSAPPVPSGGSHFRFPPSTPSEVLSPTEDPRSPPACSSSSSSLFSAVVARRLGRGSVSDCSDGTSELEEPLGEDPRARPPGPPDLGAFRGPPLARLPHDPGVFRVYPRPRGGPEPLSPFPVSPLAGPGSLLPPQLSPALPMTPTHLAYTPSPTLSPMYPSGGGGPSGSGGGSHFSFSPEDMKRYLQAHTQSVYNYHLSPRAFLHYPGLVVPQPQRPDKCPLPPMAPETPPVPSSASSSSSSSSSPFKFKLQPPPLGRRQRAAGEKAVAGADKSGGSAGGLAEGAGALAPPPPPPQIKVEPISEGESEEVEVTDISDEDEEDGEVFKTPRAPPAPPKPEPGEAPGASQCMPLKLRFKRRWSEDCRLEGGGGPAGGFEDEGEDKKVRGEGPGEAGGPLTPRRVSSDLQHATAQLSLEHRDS
An outline of the steps: as §1

Another test deals with T4, ETV3L (Homo sapiens, UniProt Q6ZN32 1-361).
T4 sequence: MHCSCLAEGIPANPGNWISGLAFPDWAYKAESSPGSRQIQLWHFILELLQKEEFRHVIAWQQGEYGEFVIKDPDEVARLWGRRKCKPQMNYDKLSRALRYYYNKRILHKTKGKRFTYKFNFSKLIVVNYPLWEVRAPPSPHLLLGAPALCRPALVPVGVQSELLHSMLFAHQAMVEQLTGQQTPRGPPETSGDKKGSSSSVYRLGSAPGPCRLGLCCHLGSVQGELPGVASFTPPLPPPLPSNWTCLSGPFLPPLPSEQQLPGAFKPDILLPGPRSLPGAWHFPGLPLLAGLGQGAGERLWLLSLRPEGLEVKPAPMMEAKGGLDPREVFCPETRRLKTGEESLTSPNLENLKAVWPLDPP
Put shortly:
as §1

The next test deals with T5, ETS2 (Homo sapiens, UniProt P15036 1-469).
T5 sequence: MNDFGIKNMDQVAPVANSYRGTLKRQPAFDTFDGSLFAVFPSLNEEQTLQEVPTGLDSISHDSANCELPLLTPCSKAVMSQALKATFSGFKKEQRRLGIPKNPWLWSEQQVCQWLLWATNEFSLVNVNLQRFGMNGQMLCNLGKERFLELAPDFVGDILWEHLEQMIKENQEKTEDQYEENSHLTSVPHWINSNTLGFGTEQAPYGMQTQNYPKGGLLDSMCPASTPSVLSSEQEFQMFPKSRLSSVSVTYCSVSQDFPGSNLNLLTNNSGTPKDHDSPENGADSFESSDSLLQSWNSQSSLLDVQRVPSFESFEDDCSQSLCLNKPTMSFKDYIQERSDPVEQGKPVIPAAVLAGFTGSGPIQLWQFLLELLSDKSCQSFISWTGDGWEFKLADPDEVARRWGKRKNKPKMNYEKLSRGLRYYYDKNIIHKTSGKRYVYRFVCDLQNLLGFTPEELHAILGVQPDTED
Put shortly:
as §1

A further test has as its target T6, ETV7 (Homo sapiens, UniProt Q9Y603 1-341).
T6 sequence: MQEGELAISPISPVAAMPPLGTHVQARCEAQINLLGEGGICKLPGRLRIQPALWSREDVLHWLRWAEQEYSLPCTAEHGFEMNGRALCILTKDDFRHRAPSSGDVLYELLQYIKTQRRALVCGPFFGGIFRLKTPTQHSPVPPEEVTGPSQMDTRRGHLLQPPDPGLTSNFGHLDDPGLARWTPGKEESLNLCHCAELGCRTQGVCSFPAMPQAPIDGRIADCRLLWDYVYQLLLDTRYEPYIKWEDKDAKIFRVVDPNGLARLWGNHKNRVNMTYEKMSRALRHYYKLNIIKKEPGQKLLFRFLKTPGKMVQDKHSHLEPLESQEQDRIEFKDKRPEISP
Put shortly:
as §1

The next test has as its target T7, ETV3 (Homo sapiens, UniProt P41162-2 1-143).
T7 sequence: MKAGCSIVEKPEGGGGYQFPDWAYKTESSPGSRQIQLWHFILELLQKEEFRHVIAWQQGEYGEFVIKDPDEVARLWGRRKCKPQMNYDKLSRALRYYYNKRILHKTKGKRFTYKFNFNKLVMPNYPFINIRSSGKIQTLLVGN
Put shortly:
as §1

The target in the next test is ETV6 (Homo sapiens, UniProt P41212 1-452). An outline of the steps: as §1
ETV6, sequence (P41212 whole entry): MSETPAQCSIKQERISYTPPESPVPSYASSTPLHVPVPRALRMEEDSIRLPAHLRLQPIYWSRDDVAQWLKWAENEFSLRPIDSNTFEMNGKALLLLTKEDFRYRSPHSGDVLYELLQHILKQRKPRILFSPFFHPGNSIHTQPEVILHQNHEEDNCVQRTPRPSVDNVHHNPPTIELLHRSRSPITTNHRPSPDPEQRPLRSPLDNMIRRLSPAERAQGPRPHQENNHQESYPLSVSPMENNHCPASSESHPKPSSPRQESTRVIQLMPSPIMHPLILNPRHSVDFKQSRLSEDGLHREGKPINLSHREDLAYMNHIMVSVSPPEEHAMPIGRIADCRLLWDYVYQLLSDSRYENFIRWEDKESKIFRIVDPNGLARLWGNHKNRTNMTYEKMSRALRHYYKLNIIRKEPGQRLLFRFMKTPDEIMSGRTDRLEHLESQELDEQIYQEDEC

ETV1, sequence (P50549 whole entry): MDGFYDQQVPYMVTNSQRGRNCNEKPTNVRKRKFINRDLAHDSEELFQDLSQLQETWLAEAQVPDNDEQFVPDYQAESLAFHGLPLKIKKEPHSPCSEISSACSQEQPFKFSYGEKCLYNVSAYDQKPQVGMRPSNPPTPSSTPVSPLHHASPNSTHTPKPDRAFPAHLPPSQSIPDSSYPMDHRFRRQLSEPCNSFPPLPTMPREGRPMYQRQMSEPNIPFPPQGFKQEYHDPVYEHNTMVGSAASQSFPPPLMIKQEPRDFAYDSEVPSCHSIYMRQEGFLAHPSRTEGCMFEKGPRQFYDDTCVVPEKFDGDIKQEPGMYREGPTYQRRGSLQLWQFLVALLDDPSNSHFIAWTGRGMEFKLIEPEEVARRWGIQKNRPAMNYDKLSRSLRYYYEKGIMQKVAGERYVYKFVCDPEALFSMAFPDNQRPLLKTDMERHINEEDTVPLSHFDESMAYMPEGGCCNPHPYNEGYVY

With TCAGCT, the binding signal in the test with ELK4 was 1.14 fold enrichment (6-mer frequency, TF over GST control); with ETV2, 1.11 fold enrichment (6-mer frequency, TF over GST control); with CRX, 1.39 fold enrichment (6-mer frequency, TF over GST control); with ETV1, 1.14 fold enrichment (6-mer frequency, TF over GST control); in the test with ERF, 1.09 fold enrichment (6-mer frequency, TF over GST control); in the test with ETV3L, 1.09 fold enrichment (6-mer frequency, TF over GST control). The binding signal was 1.14 fold enrichment (6-mer frequency, TF over GST control) with ETS2; 1.01 fold enrichment (6-mer frequency, TF over GST control) in the test with ETV7; 1.05 fold enrichment (6-mer frequency, TF over GST control) with ETV3; 1.04 fold enrichment (6-mer frequency, TF over GST control) with ETV6.

The record behind these values is paper PMC7862700, “An all-to-all approach to the identification of sequence-specific readers for epigenetic DNA modifications on cytosine”.
